# About 410 targets per protein were measured; listed, in parts, are those with the strongest signals and a random draw of the rest.
# B1: Gal 1 (Mus musculus), P16045 (protein)
# chain: MACGLVASNLNLKPGECLKVRGEVASDAKSFVLNLGKDSNNLCLHFNPRFNAHGDANTIVCNTKEDGTWGTEHREPAFPFQPGSITEVCITFDQADLTIKLPDGHEFKFPNRLNMEAINYMAADGDFKIKCVAFE
# Columns and labels:
# Test in all cases: glycan array binding signal (z-score within array); higher = stronger binding
# Settings in all cases: glycan notation: IUPAC condensed, linker removed
# [1] = target: Gal(b1-4)GlcNAc(b1-3)Gal(b1-4)GlcNAc(b1-3)Gal(b1-4)GlcNAc(b1-2)Man(a1-3)[Gal(b1-4)GlcNAc(b1-3)Gal(b1-4)GlcNAc(b1-3)Gal(b1-4)GlcNAc(b1-2)Man(a1-6)]Man(b1-4)GlcNAc(b1-4)[Fuc(a1-6)]GlcNAc
# Outline: (§1)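 Arrays were curated from the Consortium for Functional Glycomics database, 3228 in total, and kept only where the protein sequence was available. Binding is expressed as a within-array Z-score. This score was averaged across arrays of the same protein sequence at different concentrations or buffers and across linkers, and negative values can be read as non-binding.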
# [2] = target: Gal(b1-4)GlcNAc(b1-3)Gal(b1-4)GlcNAc(b1-3)Gal(b1-4)GlcNAc(b1-2)[Gal(b1-4)GlcNAc(b1-3)Gal(b1-4)GlcNAc(b1-3)Gal(b1-4)GlcNAc(b1-6)]Man(a1-6)[Gal(b1-4)GlcNAc(b1-3)Gal(b1-4)GlcNAc(b1-3)Gal(b1-4)GlcNAc(b1-2)Man(a1-3)]Man(b1-4)GlcNAc(b1-4)[Fuc(a1-6)]GlcNAc
# Outline: as §1
# [3] = target: Gal(b1-4)GlcNAc(b1-3)Gal(b1-4)GlcNAc(b1-3)Gal(b1-4)GlcNAc(b1-3)Gal(b1-4)GlcNAc(b1-2)Man(a1-3)[Gal(b1-4)GlcNAc(b1-3)Gal(b1-4)GlcNAc(b1-3)Gal(b1-4)GlcNAc(b1-3)Gal(b1-4)GlcNAc(b1-2)Man(a1-6)]Man(b1-4)GlcNAc(b1-4)GlcNAc
# Outline: as §1
# [4] = target: Gal(b1-4)GlcNAc(b1-3)Gal(b1-4)GlcNAc(b1-3)Gal(b1-4)GlcNAc(b1-3)Gal(b1-4)GlcNAc(b1-2)[Gal(b1-4)GlcNAc(b1-3)Gal(b1-4)GlcNAc(b1-3)Gal(b1-4)GlcNAc(b1-3)Gal(b1-4)GlcNAc(b1-6)]Man(a1-6)[Gal(b1-4)GlcNAc(b1-3)Gal(b1-4)GlcNAc(b1-3)Gal(b1-4)GlcNAc(b1-3)Gal(b1-4)GlcNAc(b1-2)Man(a1-3)]Man(b1-4)GlcNAc(b1-4)[Fuc(a1-6)]GlcNAc
# Outline: as §1
# [5] = target: Gal(b1-4)GlcNAc(b1-3)Gal(b1-4)GlcNAc(b1-3)Gal(b1-4)GlcNAc(b1-3)Gal(b1-4)GlcNAc(b1-3)Gal(b1-4)GlcNAc(b1-2)[Gal(b1-4)GlcNAc(b1-3)Gal(b1-4)GlcNAc(b1-3)Gal(b1-4)GlcNAc(b1-3)Gal(b1-4)GlcNAc(b1-3)Gal(b1-4)GlcNAc(b1-6)]Man(a1-6)[Gal(b1-4)GlcNAc(b1-3)Gal(b1-4)GlcNAc(b1-3)Gal(b1-4)GlcNAc(b1-3)Gal(b1-4)GlcNAc(b1-3)Gal(b1-4)GlcNAc(b1-2)Man(a1-3)]Man(b1-4)GlcNAc(b1-4)[Fuc(a1-6)]GlcNAc
# Outline: as §1
# [6] = target: Gal(b1-4)GlcNAc(b1-6)[Gal(b1-4)GlcNAc(b1-3)]GalNAc
# Outline: as §1
# Gal3S(b1-3)GlcNAc = target: Gal3S(b1-3)GlcNAc
# Outline: as §1
# Gal3S(b1-4)Glc6S = target: Gal3S(b1-4)Glc6S
# Outline: as §1
# [7] = target: Gal3S(b1-4)[Fuc(a1-3)]GlcNAc6S
# Outline: as §1
# GalNAc(b1-4)GlcNAc6S = target: GalNAc(b1-4)GlcNAc6S
# Outline: as §1
# [8] = target: GlcNAc(a1-4)Gal(b1-4)GlcNAc(b1-3)Gal(b1-4)GlcNAc(b1-3)Gal(b1-4)GlcNAc
# Outline: as §1
# [9] = target: GlcNAc(a1-4)Gal(b1-4)GlcNAc(b1-3)Gal(b1-4)[Fuc(a1-3)]GlcNAc(b1-3)Gal(b1-4)[Fuc(a1-3)]GlcNAc
# Outline: as §1
# GlcNAc(b1-3)Fuc = target: GlcNAc(b1-3)Fuc
# Outline: as §1
# [10] = target: GlcNAc(b1-3)Gal(b1-4)GlcNAc(b1-3)Gal(b1-4)GlcNAc(b1-2)Man(a1-3)[GlcNAc(b1-3)Gal(b1-4)GlcNAc(b1-3)Gal(b1-4)GlcNAc(b1-2)Man(a1-6)]Man(b1-4)GlcNAc(b1-4)[Fuc(a1-6)]GlcNAc
# Outline: as §1
# GlcNAc(b1-3)GalNAc = target: GlcNAc(b1-3)GalNAc
# Outline: as §1
# [11] = target: GlcNAc(b1-3)[GlcNAc(b1-6)]GalNAc
# Outline: as §1
# Man(a1-6)Man = target: Man(a1-6)Man
# Outline: as §1
# [12] = target: Neu5Ac(a2-3)Gal(b1-3)[Neu5Ac(a2-3)Gal(b1-4)]GlcNAc
# Outline: as §1
# [13] = target: Neu5Ac(a2-3)Gal(b1-4)GlcNAc
# Outline: as §1
# [14] = target: Neu5Ac(a2-3)Gal(b1-4)GlcNAc(b1-3)Gal(b1-4)GlcNAc(b1-2)Man(a1-3)[Neu5Ac(a2-3)Gal(b1-4)GlcNAc(b1-3)Gal(b1-4)GlcNAc(b1-2)Man(a1-6)]Man(b1-4)GlcNAc(b1-4)GlcNAc
# Outline: as §1
# [15] = target: Neu5Ac(a2-3)Gal(b1-4)[Fuc(a1-3)]GlcNAc(b1-3)Gal(b1-4)[Fuc(a1-3)]GlcNAc(b1-3)Gal(b1-4)[Fuc(a1-3)]GlcNAc
# Outline: as §1
# [16] = target: Neu5Ac(a2-3)Gal6S(b1-4)GlcNAc
# Outline: as §1
# [17] = target: Neu5Ac(a2-3)[Neu5Ac(a2-6)]GalNAc
# Outline: as §1
# [18] = target: Neu5Ac(a2-6)Gal(b1-4)GlcNAc(b1-2)Man(a1-3)[Neu5Ac(a2-3)Gal(b1-4)GlcNAc(b1-2)Man(a1-6)]Man(b1-4)GlcNAc(b1-4)GlcNAc
# Outline: as §1
# [19] = target: Neu5Ac(a2-6)Gal(b1-4)GlcNAc(b1-3)Gal(b1-4)GlcNAc
# Outline: as §1
# [20] = target: Neu5Ac(a2-6)Gal(b1-4)GlcNAc(b1-3)Gal(b1-4)GlcNAc(b1-3)[Neu5Ac(a2-6)Gal(b1-4)GlcNAc(b1-3)Gal(b1-4)GlcNAc(b1-6)]GalNAc
# Outline: as §1
# [21] = target: Neu5Ac(a2-6)Gal(b1-4)GlcNAc(b1-6)[Gal(b1-3)GlcNAc(b1-3)]Gal(b1-4)Glc
# Outline: as §1
# [22] = target: Neu5Ac(a2-6)GlcNAc(b1-4)GlcNAc
# Outline: as §1
# Neu5Ac(a2-8)Neu5Ac = target: Neu5Ac(a2-8)Neu5Ac
# Outline: as §1
# [23] = target: Neu5Ac(a2-8)Neu5Ac(a2-8)Neu5Ac(a2-3)Gal(b1-4)Glc
# Outline: as §1
# [24] = target: Neu5Ac(a2-8)Neu5Ac(a2-8)Neu5Ac(a2-3)[GalNAc(b1-4)]Gal(b1-4)Glc
# Outline: as §1
binder,measurement,setting,value
B1,glycan array binding signal (z-score),[1],2.53
same,glycan array binding signal (z-score),[2],3.89
same,glycan array binding signal (z-score),[3],2.54
same,glycan array binding signal (z-score),[4],3.42
same,glycan array binding signal (z-score),[5],3.46
same,glycan array binding signal (z-score),[6],-0.011
same,glycan array binding signal (z-score),Gal3S(b1-3)GlcNAc,2.76
same,glycan array binding signal (z-score),Gal3S(b1-4)Glc6S,0.672
same,glycan array binding signal (z-score),[7],2.69
same,glycan array binding signal (z-score),GalNAc(b1-4)GlcNAc6S,-0.452
same,glycan array binding signal (z-score),[8],-0.404
same,glycan array binding signal (z-score),[9],-0.015
same,glycan array binding signal (z-score),GlcNAc(b1-3)Fuc,-0.43
same,glycan array binding signal (z-score),[10],-0.19
same,glycan array binding signal (z-score),GlcNAc(b1-3)GalNAc,-0.094
same,glycan array binding signal (z-score),[11],-0.292
same,glycan array binding signal (z-score),Man(a1-6)Man,0.23
same,glycan array binding signal (z-score),[12],0.068
same,glycan array binding signal (z-score),[13],-0.256
same,glycan array binding signal (z-score),[14],1.31
same,glycan array binding signal (z-score),[15],-0.083
same,glycan array binding signal (z-score),[16],-0.411
same,glycan array binding signal (z-score),[17],-0.3
same,glycan array binding signal (z-score),[18],-0.219
same,glycan array binding signal (z-score),[19],-0.348
same,glycan array binding signal (z-score),[20],1.13
same,glycan array binding signal (z-score),[21],0.027
same,glycan array binding signal (z-score),[22],-0.34
same,glycan array binding signal (z-score),Neu5Ac(a2-8)Neu5Ac,-0.093
same,glycan array binding signal (z-score),[23],-0.347
same,glycan array binding signal (z-score),[24],-0.144

# Reference: the supplement of paper PMC8728848
